Reference: PubChem BioAssay AID1053 (University of Pittsburgh Molecular Library Screening Center, 2008)
Where “and” joins values, the source holds several entries; their conditions need not be identical. Equal values may be shown once. Calls of active or inactive are those of the source. No rule for the calls is given here.

biological target: Serine/threonine-protein kinase PLK1 (Homo sapiens) (UniProt P53350); test: Plk1 polo box domain binding inhibitors, SAR follow-up, biochemical, fluorescence polarization, purchased analogs (AID 1053); conditions: Plk1 PBD fluorescence polarization peptide binding; at 20 µM; hits give high values
Sequence (P53350 whole entry, looked up, the tested form may be a part): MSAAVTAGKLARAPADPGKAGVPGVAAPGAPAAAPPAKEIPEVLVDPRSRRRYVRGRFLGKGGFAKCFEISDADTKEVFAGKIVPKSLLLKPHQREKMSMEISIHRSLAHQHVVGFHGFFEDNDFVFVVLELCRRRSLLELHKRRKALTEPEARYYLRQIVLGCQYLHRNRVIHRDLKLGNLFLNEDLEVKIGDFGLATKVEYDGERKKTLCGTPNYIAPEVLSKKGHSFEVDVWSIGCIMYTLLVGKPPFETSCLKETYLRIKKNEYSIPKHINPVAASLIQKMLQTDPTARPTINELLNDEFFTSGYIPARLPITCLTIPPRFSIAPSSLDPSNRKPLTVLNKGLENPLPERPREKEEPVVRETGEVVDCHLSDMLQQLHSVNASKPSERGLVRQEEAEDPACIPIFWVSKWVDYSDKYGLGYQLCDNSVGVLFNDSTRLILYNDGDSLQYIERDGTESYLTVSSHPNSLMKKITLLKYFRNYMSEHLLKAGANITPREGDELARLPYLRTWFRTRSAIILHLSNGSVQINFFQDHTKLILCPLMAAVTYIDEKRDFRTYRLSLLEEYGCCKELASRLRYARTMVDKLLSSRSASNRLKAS

inhibition, active:
O=C(COC(=O)c1ccc(NC(=O)c2ccc([N+](=O)[O-])cc2)cc1)c1ccccc1 61.8%

inhibition, inactive:
CCOC(=O)c1ccc(NC(=O)C23CC4CC(CC(C4)C2)C3)cc1 -35.4%
CC(=O)Oc1ccccc1N(/C=C1/Sc2ccccc2C1=O)C(C)=O -290%
O=c1cc[nH]c2cc(N3CCOCC3)c(F)cc12 -49%
CCOC(=O)c1ccc(NC(=O)c2cc(=O)[nH]c3ccccc23)cc1 -81.3%
CCc1ccc(-c2nc3c(=O)n(C)c(=O)nc-3n(CC)n2)cc1 5.6% and 4.47%
CCOC(=O)c1ccc(NC(=O)C2CC(=O)NC(=NC)S2)cc1 (configuration not stated) -37.5%
CCOC(=O)c1ccc(NC(=O)c2ccc3snnc3c2)cc1 -21.6% and -22.3%
Cn1c(=O)[nH]c2nnc(-c3ccccc3)nc2c1=O -31%
CC(=O)N(/N=C1\Sc2ccccc2C1=O)c1cc(C)ccc1C 33%
Cc1ccccc1-c1nc2c(=O)n(C)c(=O)nc-2n(C)n1 36.2% and 24.8%
CCCCCC(=O)N(CN1C(=O)c2ccccc2C1=O)c1ccccc1OC -35.4%
CC(=O)N(/N=C1\Sc2ccccc2C1=O)c1ccccc1 24.7%
CC(=O)N(CN1C(=O)c2ccc(Br)cc2C1=O)c1ccc(Cl)cc1 -43%
CCCCCCC(=O)N(CN1C(=O)c2ccccc2C1=O)c1ccc(OCc2ccccc2)cc1 -7.37%
Cn1c(=O)c2nc(-c3ccccc3)c(=O)n(C)c2n(C)c1=O -37.8%
CCOc1cc(-c2nnc3[nH]c(=O)n(C)c(=O)c3n2)ccc1OC(C)C 15.8%
CCOC(=O)c1ccc(NC(=O)c2cc3ccccc3c(=O)o2)cc1 -35.6%
COc1ccccc1N(CN1C(=O)c2ccccc2C1=O)C(C)=O -46.9%
COc1cc(C=C2C(=O)NC(=O)NC2=O)ccc1OCc1ccc(Cl)cc1Cl -58.1%
CCN(CC)CCOC(=O)c1ccc(N=Cc2c(O)n(Cc3ccccc3)c(=O)[nH]c2=O)cc1 -220%
COc1ccccc1N(CN1C(=O)c2ccc([N+](=O)[O-])cc2C1=O)C(C)=O -55.2%
CCOC(=O)c1ccc(NC(=O)C2CCCCC2C(=O)O)cc1 (configuration not stated) -39.1%
CC(=O)N(CN1C(=O)c2ccccc2C1=O)c1ccc(C)c(Cl)c1 -39.1%
CCOC(=O)c1ccc(NC(=O)C2OCCc3ccccc32)cc1 (configuration not stated) -101%
Cn1c(=O)[nH]c2nnc(-c3ccc([N+](=O)[O-])cc3)nc2c1=O -49.9%
CC(=O)N(CN1C(=O)c2ccccc2C1=O)c1cccc(F)c1 -51.8%
CCOC(=O)c1ccc(N=Cc2c(O)n(-c3ccc(OCC)cc3)c(=O)[nH]c2=O)cc1 -112%
CCOC(=O)c1ccc(NC(=O)C2CCC(C(C)(C)C)CC2)cc1 (configuration not stated) 8.43%
CCOC(=O)c1ccc(N=Cc2c(O)n(-c3cccc(OC)c3)c(=O)[nH]c2=O)cc1 -40.6%
Cn1c(=O)c2nc(-c3ccccc3)c(-c3ccccc3)nc2n(C)c1=O -30.5%
CC(=O)N(/N=C1\Sc2ccccc2C1=O)c1cccc(C)c1 20.1%
Cn1nc(-c2ccc(C(F)(F)F)cc2)nc2c(=O)n(C)c(=O)nc1-2 13.6% and 30.2%
CCOC(=O)c1ccc(NC(=O)C2CC(=O)N=C(N)S2)cc1 (configuration not stated) -67.2%
O=C(COC(=O)c1ccc(NC(=O)c2ccc(Cl)cc2)cc1)c1ccccc1 41.3%
CCOC(=O)c1ccc(NC(=O)C2CCC(C)CC2)cc1 (configuration not stated) -28.3%
CC(=O)Oc1c(Cl)c(N2CCOCC2)c(OC(C)=O)c2ccccc12 -39.3%
